Measurements published in paper PMC4552634, “A New Set of Chemical Starting Points with Plasmodium falciparum Transmission-Blocking Potential for Antimalarial Drug Discovery” (PLoS ONE, 2015).
Screen size: about 13,000 compounds; about 3,200 (25%) showed an effect of 50% or more. The list shows a part of the results.

tested on: P. falciparum stage V gametocytes; design: BacTiter-Glo ATP luminescence viability of purified stage V gametocytes in 384-well plates, per cent inhibition versus DMSO; settings: 48 h, 5 µM; inhibitor

Compared with `Clc1ccc(CNc2nc(NCCc3cnc[nH]3)nc(N3CCCC4CCCCC43)n2)cc1` (stereo not drawn) [TCMDC-139743], `Cc1nc(C(C)Nc2nncc(-c3ccc(Cl)cc3)n2)cs1` (stereo not drawn) [TCMDC-124636] is lower in “% Inhibition” value: 10.44% for the first, -29.02% for the second.

Compared with `Cc1oc(-c2ccccc2)nc1CCOc1ccc(C[C@H](Nc2ccccc2C(=O)c2ccccc2)C(=O)NCc2ccccn2)cc1` [TCMDC-138315], `COc1cc(NC(=O)c2ccc(-c3ccccc3)cc2)ccc1OCCCN1CCC(c2ccccc2)CC1` [TCMDC-141370] is lower in “% Inhibition” value: -1.633% for the first, -49.11% for the second.

First: NC1=NC2(CCCC2)C(c2ccc(Cl)c(Cl)c2)C(N)=N1 (stereo not drawn) [TCMDC-137490]
Second: CN1CCN(c2ccnc3ccc(NC(=O)c4ccc(Cl)c(Cl)c4)cc23)CC1 [TCMDC-139350]
The “% Inhibition” value of the first is higher: 18.93% for the first, 4.304% for the second.

Compared with `O=C(c1cnn(-c2ccccc2)c1C(F)(F)F)N1CCN(c2ccnc3cc(Cl)ccc23)CC1` [TCMDC-123790], `CN1CCCN(c2ccnc3cc4c(cc23)N(C(=O)c2ccccc2Cl)CC4)CC1` [TCMDC-140239] is higher in “% Inhibition” value: -13.06% for the first, 27.46% for the second.

Compared with `COc1cc(Nc2nccc(NCC(O)c3ccc(C(F)(F)F)cc3)n2)cc(OC)c1OC` (stereo not drawn) [TCMDC-136589], `COc1cc(Cc2cnc(N)nc2N)cc(OCCCCNS(=O)(=O)C(F)(F)F)c1OC` [TCMDC-137348] is higher in “% Inhibition” value: -6.814% for the first, 8.081% for the second.

First: COc1ccc(-c2cccc(NC(=O)c3cccc(Cl)c3)c2)cc1CN1CCNCC1 [TCMDC-132613]
Second: COc1ccc(-c2cccc(NC(=O)c3cccc(C#N)c3)c2)cc1CN1CCNCC1 [TCMDC-132620]
The “% Inhibition” value of the first is higher: 106.1% for the first, 19.71% for the second.

First: Cc1nc(-c2ccc(-c3ccc(C(=O)Nc4ccc(I)c(OCC5CCCN5C)c4)cc3)c(C)c2)no1 (stereo not drawn) [TCMDC-139110]
Second: Cc1nc(-c2ccc(-c3ccc(C(=O)Nc4ccc(I)c(OCCN5CCCC5)c4)cc3)c(C)c2)no1 [TCMDC-139109]
The “% Inhibition” value of the first is lower: -18.97% for the first, 57.83% for the second.

First: O=C(Nc1ccc(-c2ccccc2)c(OCCN2CCNCC2)c1)c1ccc(-c2ccc(Cl)cc2)cc1 [TCMDC-138818]
Second: COc1ccc(-c2ccc(NC(=O)c3ccc(Cl)cc3)cc2)cc1CN1CCNCC1 [TCMDC-133338]
The “% Inhibition” value of the first is higher: 100.4% for the first, 93.69% for the second.

Going from `COc1ccc(-c2cccc(NC(=O)c3ccc(Cl)cc3)c2)cc1CN1CCCC1` [TCMDC-132604] to `COc1ccc(-c2cccc(NC(=O)c3ccc(Cl)cc3)c2)cc1CN1CCNCC1` [TCMDC-132601], the “% Inhibition” value rises from 46.68% to 95.75%.

First: Cc1nc(-c2ccc(-c3ccc(NC(=O)Nc4ccc(I)c(OCCN(C)C)c4)cc3)c(C)c2)no1 [TCMDC-139107]
Second: Cc1nc(-c2ccc(-c3ccc(C(=O)Nc4ccc(Cl)c(N5CCN(C)CC5)c4)cc3)c(C)c2)no1 [TCMDC-131979]
The “% Inhibition” value of the first is higher: -54.47% for the first, -60.2% for the second.

Going from `COc1ccc(-c2cccc(NC(=O)c3ccc(C#N)cc3)c2)cc1CN1CCCC1` [TCMDC-132611] to `COc1ccc(-c2ccc(NC(=O)c3ccc(C#N)cc3)cc2)cc1CN1CCCC1` [TCMDC-132519], the “% Inhibition” value rises from 11.39% to 46.41%.

Compared with `CN(C)CCOc1cc(NC(=O)c2ccc(-c3ccc(Cl)cc3Cl)cc2)ccc1-c1ccccc1` [TCMDC-138835], `COc1ccc(-c2cccc(NC(=O)c3ccc(Cl)cc3)c2)cc1CN1CCC(O)CC1` [TCMDC-132606] is lower in “% Inhibition” value: -44.47% for the first, -74.32% for the second.

Going from `CC1C(c2cccc(Cl)c2)OCC(C)(C)N1C(=O)CCN1CCCCC1` (stereo not drawn) [TCMDC-137873] to `CN1CC(c2ccccc2)c2cc(O)c(CN3CCCCC3)cc2CC1Cc1ccccc1` (stereo not drawn) [TCMDC-131902], the “% Inhibition” value rises from -11.63% to -4.593%.

Compared with `COc1ccc2nccc([C@@H](O)CN3CCC(NCc4ccc5c(c4)NC(=O)C(C)(C)O5)CC3)c2c1` [TCMDC-141097], `COc1ccc2nccc([C@@H](O)CN3CCC(NCc4nc5c(F)cccc5[nH]4)CC3)c2c1` [TCMDC-140760] is lower in “% Inhibition” value: 21.74% for the first, 20.74% for the second.

Compared with `NC(N)=NN=C1C=Cc2cccc3cccc1c23` [TCMDC-137662], `O=C(Nc1cccc(-c2ccc(CN3CCCC3)cc2)c1)c1cccc(Cl)c1` [TCMDC-132643] is higher in “% Inhibition” value: -87.82% for the first, 24.88% for the second.

First: Cc1cc(NC2CCCC2)nc(Nc2ccccc2F)n1 [TCMDC-133463]
Second: CCOc1ccccc1NC(=O)Nc1ccc2c(c1)CCN(C1CCC1)CC2 [TCMDC-135951]
The “% Inhibition” value of the first is lower: -1.86% for the first, 31.77% for the second.

First: Cc1cc(C)cc(Oc2c(C(F)(F)F)oc3c(CN4CC(C)OC(C)C4)c(O)ccc3c2=O)c1 (stereo not drawn) [TCMDC-125695]
Second: Cc1nc(-c2ccc(C(F)(F)F)cn2)sc1C(=O)N1CCc2cc3nccc(N4CCN5CCC[C@H]5C4)c3cc21 [TCMDC-140330]
The “% Inhibition” value of the first is higher: -2.168% for the first, -2.363% for the second.

Compared with `CCN1CCN(C(=O)NC(C(=O)N(C)Cc2ccc(-c3ccc(C(F)(F)F)cc3)cc2)c2cccs2)C(=O)C1=O` (stereo not drawn) [TCMDC-141576], `CN1CCCN(Cc2ccc(-c3ccc(NC(=O)c4cccc(Cl)c4)cc3)cc2)CC1` [TCMDC-132591] is higher in “% Inhibition” value: 23.66% for the first, 42.97% for the second.

Compared with `CCOC(=O)NOC(C(=O)O)c1ccccc1` (stereo not drawn) [TCMDC-131406], `COC(=O)c1cc(C(O)CNC(C)CCCc2ccccc2)ccc1O` (stereo not drawn) [TCMDC-131241] is lower in “% Inhibition” value: -4.765% for the first, -5.82% for the second.

Compared with `COC(=O)c1cccc(CNCc2cccc(-c3ccc(-c4nc5cc(C(F)(F)F)ccc5[nH]4)cc3)c2)c1.O=C(O)C(F)(F)F` [TCMDC-132955], `FC(F)(F)c1ccc2[nH]c(-c3ccc(-c4cccc(CNCC5CCCO5)c4)s3)nc2c1.O=C(O)C(F)(F)F` (stereo not drawn) [TCMDC-133099] is higher in “% Inhibition” value: -38.35% for the first, -9.129% for the second.

Going from `COc1ccc(-c2cccc(NC(=O)c3cccc(Cl)c3)c2)cc1CN1CCCN(C)CC1` [TCMDC-132614] to `COc1ccc(-c2cccc(NC(=O)c3cccc(Cl)c3)c2)cc1CN1CCCC1` [TCMDC-132615], the “% Inhibition” value rises from -18.61% to 79.62%.

Going from `COc1ccc(-c2ccc(NC(=O)c3cccc(Cl)c3)cc2)cc1CN1CCCC1` [TCMDC-132525] to `COc1ccc(-c2ccc(NC(=O)c3cccc(Cl)c3)cc2)cc1CN1CCC(O)CC1` [TCMDC-133334], the “% Inhibition” value rises from 40.62% to 46.17%.

First: O=C(Nc1ccc(-c2ccc(CN3CCNCC3)cc2)cc1)c1cccc(Cl)c1 [TCMDC-132590]
Second: O=C(Nc1cccc(-c2ccc(CN3CCNCC3)cc2)c1)c1cccc(Cl)c1 [TCMDC-132640]
The “% Inhibition” value of the first is higher: 87.95% for the first, -31.19% for the second.

First: CN1CCCN(Cc2cccc(-c3cccc(NC(=O)c4cccc(Cl)c4)c3)c2)CC1 [TCMDC-132657]
Second: O=C(Nc1cccc(-c2cccc(CN3CCCC3)c2)c1)c1cccc(Cl)c1 [TCMDC-132659]
The “% Inhibition” value of the first is lower: -0.3892% for the first, 85.38% for the second.

Compared with `COc1ccc(-c2ccc(NC(=O)c3ccc(C#N)cc3)cc2)cc1CN1CCNCC1` [TCMDC-132516], `COc1ccc(-c2cccc(NC(=O)c3cccc(Cl)c3)c2)cc1CN1CCC(O)CC1` [TCMDC-132618] is higher in “% Inhibition” value: 43.65% for the first, 87.3% for the second.

First: COc1ccc(-n2nc(C)c3c2NC(=O)CC3c2ccccc2OCc2ccc(F)cc2)cc1 (stereo not drawn) [TCMDC-124906]
Second: Cc1ccc(CNc2cc(C(F)(F)F)nc(-c3ccc(S(C)(=O)=O)cc3)n2)cc1 [TCMDC-138598]
The “% Inhibition” value of the first is higher: 40.61% for the first, 20.79% for the second.

First: O=C(c1cccc(-c2cccc(-c3nc4cc(C(F)(F)F)ccc4[nH]3)c2)c1)N1CCCCC1CN1CCC(O)C1 (stereo not drawn) [TCMDC-132346]
Second: CN1CCCN(c2ccnc3cc4c(cc23)N(C(=O)c2ccc(C(F)(F)F)cc2)CC4)CC1 [TCMDC-140243]
The “% Inhibition” value of the first is lower: -18.68% for the first, 67.52% for the second.

Compared with `CCN(CCCN1CCCCC1)c1cc(C)nc(Nc2cc(Cl)cc(Cl)c2)n1` [TCMDC-132455], `O=C(Nc1ccc(Cl)c(Cl)c1)N1CCc2cc3nccc(N4CCN5CCC[C@H]5C4)c3cc21` [TCMDC-140055] is higher in “% Inhibition” value: 8.984% for the first, 49.62% for the second.

Compared with `CC(C)c1cccc(C(NC(=O)[C@H]2Cc3ccccc3CN2C(=O)c2cccc(N3CCOCC3)c2)C2CCCC2)c1` (stereo partly drawn) [TCMDC-138264], `Cc1cc(-c2cccc3c(C(=O)N4CCc5cc6nccc(N7CCN8CCC[C@H]8C7)c6cc54)cccc23)cc(C)n1` [TCMDC-139793] is higher in “% Inhibition” value: 2.743% for the first, 31.07% for the second.

First: COc1ccc2nccc([C@@H](O)CN3CCC(NS(=O)(=O)c4cc(Br)c(Br)s4)CC3)c2c1 [TCMDC-141306]
Second: O=C(NC1CCN(CCCOc2ccnc3cc(Cl)ccc23)C1)c1ccc(Br)cc1 (stereo not drawn) [TCMDC-136147]
The “% Inhibition” value of the first is higher: 29.28% for the first, -6.07% for the second.

Compared with `CN1CCN(c2ccnc3cc4c(cc23)N(C(=O)Nc2ccc3c(c2)CCCC3=O)CC4)CC1` [TCMDC-139372], `CN1CCCN(c2ccnc3cc4c(cc23)N(C(=O)c2ccc(Cl)c(Cl)c2)CC4)CC1` [TCMDC-140242] is higher in “% Inhibition” value: 0.5076% for the first, 99.6% for the second.

First: CN1CCN(c2ccnc3cc4c(cc23)N(C(=O)Nc2ccc(-c3ccncc3)c3ccccc23)CC4)CC1 [TCMDC-139371]
Second: Cc1cc(-c2cccc3c(C(=O)N4CCc5cc6nccc(N7CCCN(C)CC7)c6cc54)cccc23)cc(C)n1 [TCMDC-140244]
The “% Inhibition” value of the first is lower: 4.895% for the first, 100.8% for the second.

Going from `O=C(/C=C/c1ccc(C(F)(F)F)cc1)N1CCc2cc3nccc(N4CCN5CCC[C@H]5C4)c3cc21` [TCMDC-140045] to `CN1CCCN(c2ccnc3cc4c(cc23)N(C(=O)c2ccc(Cl)cc2Cl)CC4)CC1` [TCMDC-140241], the “% Inhibition” value rises from 20.84% to 126.7%.
